The supplement of paper PMC10849652
Of roughly 7,900 targets only a part is listed; those with a hit were picked by preference. About 0.6% of all pairs of compound and target were hits. A number with no mark means an inactive call.

Tests used:
Assay in all cases: log2 fold change, soluble protein after heating vs DMSO (PISA); higher = thermal stabilisation; K562 cells, 10 uM, 30 min; active = over 0.2 and 3.5 SD of the protein, either way, in both replicates (recomputed)
[1] = compound: C#Cc1cccc(Nc2ncnc3cc(OCCOC)c(OCCOC)cc23)c1 [erlotinib]
Outline: (§1)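 K562 cells at 2×10^6 cells/mL were given 10 μM compound for 30 min. Aliquots then went through 3 min of heating across 48°C-58°C, were pooled, and were extracted in PBS with 0.5% NP-40 at 4°C, and the supernatant after 21,000xg for 90 min was quantified by TMTpro 16plex LC-MS/MS with channel sums equalised. Thermal stability relative to control samples, from duplicates, is given as log2 fold change.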

[2] = compound: C/C(=N\NC(=O)C1=CC(=CC=C1)S(=O)(=O)N2CCOCC2)/C3=C(C=CC(=C3)Cl)O
Outline: as §1

[3] = compound: C1=CC(=C(C=C1Cl)C2=NC3=NC=CN=C3C(=N2)NC4=CC=NC=C4)F
Outline: as §1

[4] = compound: C1=CC(=CC=C1C2=NC3=C(N2)C=C(C=C3)C(=O)N)OC4=CC=C(C=C4)Cl
Outline: as §1

[5] = compound: C1=CC2=C(C=CC(=C2)/C=C\3/C(=O)NC(=NCC4=CC=CS4)S3)N=C1
Outline: as §1

[6] = compound: C1=CC2=NC=CN=C2C=C1/C=C/3\C(=O)NC(=O)S3
Outline: as §1

[7] = compound: C1=CC=C(C=C1)C2=NC(=C(N2)C3=CC=NC=C3)C4=CC(=C(C=C4)Cl)O
Outline: as §1

[8] = compound: C1=CC=C2C(=C1)C3=NNC4=CC=CC(=C43)C2=O
Outline: as §1

[9] = compound: C1CCN(C1)C(=O)NC2=CC=CC(=C2)NC3=NC=C(C(=N3)NCCC4=CN=CN4)Br
Outline: as §1

[10] = compound: C1CN(CCC1(CC2=CC=C(C=C2)Cl)N)C3=NC=NC4=C3C=CN4
Outline: as §1

Sequence of UniProt Q8NBA8 (Q8NBA8 whole entry, looked up): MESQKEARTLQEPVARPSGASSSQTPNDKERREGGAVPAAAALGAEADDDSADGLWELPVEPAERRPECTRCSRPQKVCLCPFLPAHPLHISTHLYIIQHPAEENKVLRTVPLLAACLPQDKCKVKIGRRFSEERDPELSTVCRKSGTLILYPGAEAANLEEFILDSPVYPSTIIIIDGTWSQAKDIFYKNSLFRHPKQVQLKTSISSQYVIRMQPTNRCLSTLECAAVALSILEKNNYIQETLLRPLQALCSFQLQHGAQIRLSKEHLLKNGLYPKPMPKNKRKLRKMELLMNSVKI
Sequence of UniProt Q9H773 (Q9H773 whole entry, looked up): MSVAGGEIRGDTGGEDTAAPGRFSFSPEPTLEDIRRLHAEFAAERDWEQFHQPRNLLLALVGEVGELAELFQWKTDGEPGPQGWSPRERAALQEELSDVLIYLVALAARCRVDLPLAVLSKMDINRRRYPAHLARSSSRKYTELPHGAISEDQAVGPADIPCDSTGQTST
Sequence of UniProt Q6V1X1 (Q6V1X1 whole entry, looked up): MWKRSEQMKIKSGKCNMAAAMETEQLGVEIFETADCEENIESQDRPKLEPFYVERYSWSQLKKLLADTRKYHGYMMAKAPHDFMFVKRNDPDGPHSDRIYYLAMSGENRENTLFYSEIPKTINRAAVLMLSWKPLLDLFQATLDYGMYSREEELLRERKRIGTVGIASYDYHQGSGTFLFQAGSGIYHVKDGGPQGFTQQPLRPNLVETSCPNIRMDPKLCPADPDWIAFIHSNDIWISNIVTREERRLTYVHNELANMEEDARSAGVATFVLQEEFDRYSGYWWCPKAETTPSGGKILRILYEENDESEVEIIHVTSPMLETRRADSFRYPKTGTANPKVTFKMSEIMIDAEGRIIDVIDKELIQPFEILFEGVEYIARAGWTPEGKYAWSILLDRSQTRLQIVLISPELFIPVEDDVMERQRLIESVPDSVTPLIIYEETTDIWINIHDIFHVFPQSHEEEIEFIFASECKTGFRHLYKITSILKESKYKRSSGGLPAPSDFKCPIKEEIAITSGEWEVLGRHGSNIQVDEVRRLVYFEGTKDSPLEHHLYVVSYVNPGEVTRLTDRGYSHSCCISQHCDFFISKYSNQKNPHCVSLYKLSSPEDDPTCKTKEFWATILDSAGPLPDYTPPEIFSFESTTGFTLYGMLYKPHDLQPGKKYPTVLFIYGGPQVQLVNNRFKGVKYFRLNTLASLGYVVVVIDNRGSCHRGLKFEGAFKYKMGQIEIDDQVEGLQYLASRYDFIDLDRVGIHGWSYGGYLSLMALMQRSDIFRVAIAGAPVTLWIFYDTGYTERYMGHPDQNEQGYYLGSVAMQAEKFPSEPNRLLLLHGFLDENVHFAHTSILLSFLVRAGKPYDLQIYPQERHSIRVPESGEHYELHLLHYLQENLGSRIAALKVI
Sequence of UniProt Q6P2E9 (Q6P2E9 whole entry, looked up): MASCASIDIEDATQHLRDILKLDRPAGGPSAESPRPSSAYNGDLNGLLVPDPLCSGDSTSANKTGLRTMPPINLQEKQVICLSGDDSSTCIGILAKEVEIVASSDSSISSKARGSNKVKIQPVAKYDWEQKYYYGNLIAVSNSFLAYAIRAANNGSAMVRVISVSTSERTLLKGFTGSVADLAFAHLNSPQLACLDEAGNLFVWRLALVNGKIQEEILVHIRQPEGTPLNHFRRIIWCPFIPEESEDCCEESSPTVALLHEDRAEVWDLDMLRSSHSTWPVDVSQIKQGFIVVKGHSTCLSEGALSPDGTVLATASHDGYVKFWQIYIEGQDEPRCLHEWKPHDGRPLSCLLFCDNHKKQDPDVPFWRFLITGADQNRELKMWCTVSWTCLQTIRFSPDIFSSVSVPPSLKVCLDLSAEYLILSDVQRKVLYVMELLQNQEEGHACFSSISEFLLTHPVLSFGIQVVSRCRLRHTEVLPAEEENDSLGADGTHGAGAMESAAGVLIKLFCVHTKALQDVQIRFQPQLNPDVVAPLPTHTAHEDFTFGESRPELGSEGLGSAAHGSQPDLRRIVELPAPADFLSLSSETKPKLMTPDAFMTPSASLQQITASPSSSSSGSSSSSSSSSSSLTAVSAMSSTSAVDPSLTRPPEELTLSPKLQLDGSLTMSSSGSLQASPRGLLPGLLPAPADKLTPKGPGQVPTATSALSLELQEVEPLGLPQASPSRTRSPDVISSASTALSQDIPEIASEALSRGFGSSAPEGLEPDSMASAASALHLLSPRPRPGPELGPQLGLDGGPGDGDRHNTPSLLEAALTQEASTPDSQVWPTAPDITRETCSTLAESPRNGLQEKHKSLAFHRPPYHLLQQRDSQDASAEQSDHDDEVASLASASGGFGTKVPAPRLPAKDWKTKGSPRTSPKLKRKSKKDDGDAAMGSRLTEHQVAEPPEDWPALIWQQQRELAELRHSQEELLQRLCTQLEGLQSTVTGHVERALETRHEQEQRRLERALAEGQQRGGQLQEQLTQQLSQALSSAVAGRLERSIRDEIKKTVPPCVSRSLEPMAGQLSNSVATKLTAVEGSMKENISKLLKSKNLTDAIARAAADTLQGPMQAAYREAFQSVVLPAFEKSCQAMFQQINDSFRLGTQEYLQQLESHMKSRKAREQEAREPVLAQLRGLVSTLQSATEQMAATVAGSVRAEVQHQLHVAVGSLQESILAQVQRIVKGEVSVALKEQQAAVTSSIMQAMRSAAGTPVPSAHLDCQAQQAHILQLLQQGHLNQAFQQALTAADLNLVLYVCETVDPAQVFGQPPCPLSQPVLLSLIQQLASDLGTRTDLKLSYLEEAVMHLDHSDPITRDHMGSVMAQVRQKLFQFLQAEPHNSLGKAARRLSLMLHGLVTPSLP
Sequence of UniProt Q9UBM7 (Q9UBM7 whole entry, looked up): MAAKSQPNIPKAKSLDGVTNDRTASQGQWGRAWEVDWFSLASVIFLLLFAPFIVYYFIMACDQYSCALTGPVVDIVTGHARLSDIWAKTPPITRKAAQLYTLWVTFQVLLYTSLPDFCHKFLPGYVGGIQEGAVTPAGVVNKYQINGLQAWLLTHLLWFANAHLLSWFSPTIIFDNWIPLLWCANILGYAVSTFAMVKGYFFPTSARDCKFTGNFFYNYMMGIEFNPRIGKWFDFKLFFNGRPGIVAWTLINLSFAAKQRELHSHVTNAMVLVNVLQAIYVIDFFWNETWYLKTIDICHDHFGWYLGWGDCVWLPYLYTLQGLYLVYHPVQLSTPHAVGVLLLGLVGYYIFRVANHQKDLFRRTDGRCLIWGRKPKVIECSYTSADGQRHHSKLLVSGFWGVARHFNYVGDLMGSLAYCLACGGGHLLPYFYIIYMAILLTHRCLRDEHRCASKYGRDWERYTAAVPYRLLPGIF
Sequence of UniProt O60610 (O60610 whole entry, looked up): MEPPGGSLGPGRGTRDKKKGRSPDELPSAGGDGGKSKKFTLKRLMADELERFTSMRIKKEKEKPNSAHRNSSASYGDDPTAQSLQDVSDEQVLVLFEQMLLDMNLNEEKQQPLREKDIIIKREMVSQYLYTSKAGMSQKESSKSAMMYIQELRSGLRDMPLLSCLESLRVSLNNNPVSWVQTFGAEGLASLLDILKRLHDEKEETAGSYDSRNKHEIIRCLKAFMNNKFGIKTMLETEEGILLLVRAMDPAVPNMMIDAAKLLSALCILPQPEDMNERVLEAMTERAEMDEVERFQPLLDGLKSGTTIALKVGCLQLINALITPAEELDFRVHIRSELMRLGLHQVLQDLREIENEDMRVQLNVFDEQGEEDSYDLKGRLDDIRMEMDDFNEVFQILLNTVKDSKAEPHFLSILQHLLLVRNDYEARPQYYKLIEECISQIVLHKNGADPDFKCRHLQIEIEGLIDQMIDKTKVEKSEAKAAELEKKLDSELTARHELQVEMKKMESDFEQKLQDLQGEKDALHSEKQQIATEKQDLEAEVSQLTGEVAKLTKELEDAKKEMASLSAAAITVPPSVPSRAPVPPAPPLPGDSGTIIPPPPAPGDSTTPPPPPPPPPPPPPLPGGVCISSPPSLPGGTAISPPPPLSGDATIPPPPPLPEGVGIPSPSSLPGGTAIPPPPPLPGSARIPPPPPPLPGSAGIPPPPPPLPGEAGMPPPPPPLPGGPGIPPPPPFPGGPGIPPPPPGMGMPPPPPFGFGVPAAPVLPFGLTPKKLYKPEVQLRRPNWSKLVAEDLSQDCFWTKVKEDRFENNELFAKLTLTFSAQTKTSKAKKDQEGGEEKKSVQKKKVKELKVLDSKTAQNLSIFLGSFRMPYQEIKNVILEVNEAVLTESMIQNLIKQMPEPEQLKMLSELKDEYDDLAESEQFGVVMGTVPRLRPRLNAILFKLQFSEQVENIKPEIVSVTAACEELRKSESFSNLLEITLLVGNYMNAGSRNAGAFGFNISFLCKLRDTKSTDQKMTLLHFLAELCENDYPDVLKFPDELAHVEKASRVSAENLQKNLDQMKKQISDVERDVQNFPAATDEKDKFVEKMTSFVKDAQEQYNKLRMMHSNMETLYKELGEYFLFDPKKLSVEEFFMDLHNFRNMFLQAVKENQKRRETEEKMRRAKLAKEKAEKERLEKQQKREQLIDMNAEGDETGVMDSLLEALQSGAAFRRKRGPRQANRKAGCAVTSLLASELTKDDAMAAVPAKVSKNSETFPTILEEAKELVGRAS
Sequence of UniProt P34913 (P34913 whole entry, looked up): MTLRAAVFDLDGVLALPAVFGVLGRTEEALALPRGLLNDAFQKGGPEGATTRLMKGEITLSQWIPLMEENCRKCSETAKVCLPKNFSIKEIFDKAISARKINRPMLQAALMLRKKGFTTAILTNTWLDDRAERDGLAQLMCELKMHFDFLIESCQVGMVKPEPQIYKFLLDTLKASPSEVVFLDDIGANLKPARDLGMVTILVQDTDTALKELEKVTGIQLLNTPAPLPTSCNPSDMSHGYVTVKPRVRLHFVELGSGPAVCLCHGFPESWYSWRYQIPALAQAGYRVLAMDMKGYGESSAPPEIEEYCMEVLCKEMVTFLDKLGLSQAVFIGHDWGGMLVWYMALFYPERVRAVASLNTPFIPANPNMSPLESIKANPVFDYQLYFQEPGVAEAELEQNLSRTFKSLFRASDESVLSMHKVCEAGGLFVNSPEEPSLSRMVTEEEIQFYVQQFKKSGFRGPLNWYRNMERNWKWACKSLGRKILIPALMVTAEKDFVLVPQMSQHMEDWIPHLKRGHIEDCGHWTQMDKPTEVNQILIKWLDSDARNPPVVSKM

Row | Target | log2 fold change [1] | log2 fold change [2] | log2 fold change [3] | log2 fold change [4] | log2 fold change [5] | log2 fold change [6] | log2 fold change [7] | log2 fold change [8] | log2 fold change [9] | log2 fold change [10]
1 | DHCR7 (UniProt Q9UBM7) | 0.113 | 0.041 | -0.095 | -0.056 | 0.071 | 0.022 | 0.038 | -0.003 | -0.037 | 0.623 (active)
2 | DTWD2 (UniProt Q8NBA8) | 0.017 | 0.018 | 0.014 | -0.095 | -0.124 | 0.072 | 0.065 | 0.033 | 0.066 | -0.02
3 | DIAPH1 (UniProt O60610) | 0.072 | 0.058 | -0.109 | -0.037 | 0.031 | 0.04 | 0.067 | 0.006 | -0.072 | -0.235
4 | EXOC5 (UniProt O00471) | 0.054 | 0.092 | -0.002 | -0.044 | 0.01 | 0 | -0.006 | 0.015 | 0.004 | -0.015
5 | DYRK1A isoform 2 (UniProt Q13627) | 0.034 | 0.039 | -0.058 | 0.019 | -0.095 | -0.173 | -0.027 | -0.064 | -0.093 | -0.067
6 | ELOVL5 isoform 2 (UniProt Q9NYP7) | 0.03 | 0.117 | -0.087 | -0.005 | 0.084 | 0.122 | 0.068 | -0.068 | 0.031 | 0.008
7 | DENND10 (UniProt Q8TCE6) | -0.01 | -0.005 | -0.049 | -0.08 | -0.051 | 0.018 | 0 | -0.04 | 0.063 | 0.083
8 | EPHX2 (UniProt P34913) | -0.01 | 0.213 | -0.008 | 0.2 | 0.09 | -0.004 | 0.038 | -0.032 | 0.123 | -0.001
9 | DCUN1D1 (UniProt Q96GG9) | -0.038 | 0.052 | 0.041 | -0.009 | 0.015 | 0.001 | 0.021 | -0.014 | -0.017 | 0.024
10 | DDB1 (UniProt Q16531) | -0.03 | 0.006 | 0.009 | 0.022 | 0.003 | 0.014 | -0.019 | -0.032 | 0.018 | 0.04
11 | EIF4G1 isoform 8 (UniProt Q04637) | -0.092 | 0.128 | -0.065 | 0.011 | -0.036 | -0.089 | -0.099 | -0.246 | -0.197 | -0.28
12 | CTSL (UniProt P07711) | -0.005 | -0.173 | -0.036 | -0.022 | -0.203 | 0.019 | -0.002 | -0.041 | -0.023 | 0.005
13 | EDC4 (UniProt Q6P2E9) | -0.045 | 0.1 | -0.058 | 0.017 | -0.177 | -0.069 | -0.035 | -0.151 | -0.023 | -0.041
14 | DCTPP1 (UniProt Q9H773) | 0.01 | -0.07 | 0.14 | -0.039 | -0.073 | 0.035 | 0.194 | 0.012 | -0.021 | -0.054
15 | EHBP1L1 (UniProt Q8N3D4) | -0.005 | 0.088 | 0.06 | -0.005 | 0.057 | 0.026 | -0.013 | -0.03 | -0.1 | -0.116
16 | DPP8 (UniProt Q6V1X1) | 0.093 | 0.088 | 0.067 | 0 | 0.134 | 0.018 | -0.067 | -0.011 | -0.003 | 0.008
